Bioassay records from PubChem BioAssay.
Sm TGR inh = inhibitors of Schistosoma mansoni thioredoxin glutathione reductase. Q962Y6. purified TGR, DTNB reduction, TNB absorbance 405 nm. Potency, µM (series often up to 114 µM), inactives show at the highest dose activity change, negative = inhibition, actives largely listed as inhibitors. hit rate 3% among 360,000. AID 485364; active = well fitted inhibition curve with a large enough effect; inconclusive = small, poorly fitted or top-dose-only effect; inactive = no such curve, though single readings can be large or run the other way; also: potency is read from the fitted curve at half-maximal effect; % is scaled to controls: 0 for no effect and ±100 for the full control effect; nearly all actives have a fitted effect of over 60% in size
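Kinetic colorimetric format: TGR-catalysed, NADPH-driven DTNB reduction monitored via TNB absorbance. Enzyme dispensed at 20 nM; compound exposure 15 min at room temperature before reaction start.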
CHX counter = counter-screen hit for Shiga toxin inhibitors, cycloheximide. cell reporter, cycloheximide protein synthesis inhibition counterscreen. max response, %. hit rate 12% among 300,000. AID 2314; in the data active = max response mostly above about 13%, no sharp cut-off; inactive = mostly below about 14%; also: read at 38.3 µM for the half of the compounds with a filed dose; 0% is about no effect
Shiga toxin inh = Shiga toxin inhibition; Vero cells, Shiga toxin protein synthesis inhibition reporter; inhibition, % at 38.7 µM; hit rate 9.2% among 290,000; AID 2315; in the data active = inhibition mostly above about 28%, no sharp cut-off; inactive = mostly below about 43%; also: 0% is about no effect
FMDV antiviral = blocks foot and mouth disease virus; Potency, µM (highest dose often 57.9 µM), inactives show at the top dose activity change, negative = inhibition, hits mostly inhibitors; hit rate 1.2% among 410,000; FMDV antiviral cell-based qHTS; AID 1159524; calls by dose curve; tested in HEK293T cells; also: read-out not given here; potency is read from the fitted curve at half-maximal effect; % is scaled to controls: 0 for no effect and ±100 for the full control effect; nearly all actives have a fitted effect of over 45% in size
Starred values were filed as active, the others as inactive; ? = inconclusive; . = no result given; + = active, no number. This is a sample that favours compounds with a hit; in the whole collection about 12% have one here.

SMILES | Sm TGR inh | CHX counter | Shiga toxin inh | FMDV antiviral
COc1ccc(OCC(=O)Nc2cccc(-c3nc4ccccc4s3)c2C)cc1 | -4% | . | . | ?
c1ccc(-c2csc(NNC3=NCCCCC3)n2)cc1 | 0% | 39* | 39 | 13%
Cc1cc(Cl)ccc1OCC(=O)N(Cc1sccc1C)C1CCS(=O)(=O)C1 (stereo not given) | 9% | . | . | -25%
CC/C(=N\NC(=O)c1cc(C2CC2)[nH]n1)c1ccccc1 | -9% | 15* | 69* | 38%
CCCC(=O)Nc1cccc(-c2nc3ccccc3o2)c1 | 4% | 26* | 33 | -26%
O=C(OCC(=O)N1CCCCC1)c1cccs1 | . | . | . | -17%
COc1ccc(C(=O)NCCc2sc(-c3cccc(F)c3)nc2C)cc1 | -1% | . | . | 9%
CC1Oc2ccccc2C=C1/C=N/NC(=O)c1ccccc1O (stereo not given) | -11% | 43* | + | -2%
CN(C)c1ccc(C2NC(=O)c3ccccc3N2)cc1 (stereo not given) | 10% | 46* | 66* | 21%
CC(=O)Nc1c2c(nn1-c1ccccc1)CS(=O)C2 (stereo not given) | -22% | 2 | 3 | -6%
Cc1ccc(C(=O)COC(=O)CCC(=O)Nc2ccc(Oc3cc(C)ccc3C(C)C)cc2)cc1 | 3% | . | . | 2%
CCC1c2ccc(C)n2CCN1C(=O)Nc1cc(Cl)ccc1OC (stereo not given) | -33% | -2 | 8 | -4%
COc1cc(CN(C(=O)COc2ccc(F)cc2)c2ccccn2)cc(OC)c1OC | -8% | . | . | -9%
CC(=O)Nc1cccc(C(=O)N/N=C/c2ccc(F)cc2)c1 | 4% | 34* | 83* | 3%
COc1ccc(-c2ccc(C(=O)NCC3Cc4cccc(-c5nc(C)cnc5C)c4O3)o2)cc1 (stereo not given) | . | . | . | -15%
Cc1nc(-c2ccc(S(=O)(=O)N3CCCCCC3)cc2)cs1 | 4% | 21* | 100* | -12%
CCOC(=O)c1cnc2cc(-c3ccc(OCC)cc3)nn2c1-c1ccccc1 | -1% | . | . | -21%
CCOc1ccc(-c2nnc(SCc3nc4ccccc4[nH]3)n2N)cc1 | 0% | 42* | 82 | 23%
Cc1ccc(Cn2c(CCNC(=O)c3cccc(C)c3)nc3ccccc32)cc1 | 2% | -6 | 5 | -29%
CC(C)COc1ccc(C(=O)Nc2nnc(S(=O)(=O)N(C)Cc3ccco3)s2)cc1 | 1% | . | . | 22%
COc1cc(/C=N/NC(=O)c2cc(-c3ccccc3Cl)nc3ccccc23)cc(OC)c1O | . | . | . | 1%
COc1cc(/C=N/NC(=O)c2ccc(O)cc2)ccc1OCC(=O)Nc1cccc([N+](=O)[O-])c1 | -15% | 7 | 11 | -1%
Cc1cccc(NC(=O)c2cccc(NC(=O)Cc3cccs3)c2)c1 | -1% | 27* | 92* | 16%
CN(C)S(=O)(=O)c1cccc(-c2nnc(SCc3ccc4c(c3)OCCO4)o2)c1 | 7% | 33* | 86 | 18%
Cc1cc(C(=O)N/N=C2/CC(C)CC(C)(C)C2)c(C)o1 (stereo not given) | -1% | 31* | 77* | 13%
SMILES | Sm TGR inh | CHX counter | Shiga toxin inh | FMDV antiviral
Cc1cc(NS(=O)(=O)c2ccc(NC(=O)/C=C/c3ccccc3Cl)cc2)no1 | -26% | -2 | -4 | 5%
CC(=O)Nc1ccc(OS(=O)(=O)c2ccc(C(C)(C)C)cc2)cc1 | 2% | 12* | 34 | .
Cc1cc(-c2ccc(C)c(S(=O)(=O)N(C)c3ccc(C)c(C)c3)c2)on1 | 6% | . | . | 40µM*
O=c1[nH]c(Nc2nc3ccccc3o2)nc2c1CCCC2 | 15% | 39* | 76* | .
Nc1cc(-c2nc3ncccc3o2)ccc1Cl | 1% | 59* | 60* | 7%
CC(=O)Nc1ccc(NC(=O)CSc2nccn2Cc2ccccc2)cc1 | 0% | 9 | 5 | -26%
O=C1CCC/C(=N/NC(=O)c2sc3ccccc3c2Cl)C1 | 2% | 18* | 22 | 39%
c1ccc(OCCSc2nc3ccccc3[nH]2)cc1 | 6% | 26* | 21* | 22%
CN(C)/C=C/C(=O)c1ccc(Br)s1 | -15% | 21* | 54* | -8%
Cc1csc(SCC(=O)NC(C)c2ccc(F)cc2)n1 (stereo not given) | 1% | -4 | -2 | -13%
CCCC(=O)Nc1ccc(C(=O)Nc2cccc(OC)c2)cc1 | 4% | 47* | 68* | 46%
COc1ccc(/C=C(\NC(=O)c2ccccc2)C(=O)NC2CCCCC2)cc1 | -6% | . | . | 35%
COc1ccc(-c2cc(C(F)(F)F)n3nc(C(=O)Nc4cccc(C(F)(F)F)c4)c(Br)c3n2)cc1 | -2% | . | . | 5%
NS(=O)(=O)c1ccc(CCNc2nc3c(-c4cccc(F)c4)nnn3c3ccc(Cl)cc23)cc1 | 2% | . | . | 9%
CCCNC(=O)C(Cc1ccccc1)NS(=O)(=O)c1ccc2c(c1)CCC(=O)N2 (stereo not given) | 6% | 1 | -6 | 35%
O=C(O)CCn1ncc2ccccc2c1=O | -23% | -3 | 9 | 4%
COc1ccc(Nc2nc(N)nc(CSc3nccn3C)n2)cc1 | 0% | 36* | 73* | 52%
Cc1ccccc1/C=N/N1C(=O)CSC1=S | 10µM* | -3 | -6 | -20%
COc1cc2cccc(OC)c(=O)c2c(O)c1OC | -10% | 34* | 23 | 7%
CCOC(=O)CC1(NC(=O)c2cc(COc3ccc(F)c(F)c3)on2)CCCCC1 | -7% | 1 | -5 | ?
CCc1c(C)nc(Nc2nc(C)c3ccc(OC)cc3n2)[nH]c1=O | 2% | 0 | -11 | .
CCOc1ccccc1CNC(=O)C1CCN(S(=O)(=O)c2ccc3c(ccn3C)c2)CC1 | 2% | . | . | -4%
CC(=O)NC(=S)Nc1cccc([N+](=O)[O-])c1 | -17% | -3 | -7 | -4%
O=C(CSc1ccc(-c2cccnc2)nn1)N1CCCc2ccccc21 | 1% | -1 | -11 | .
Cc1cccc(C(=O)N2CCOc3ccc(CN(C)Cc4cc(C5CC5)n[nH]4)cc3C2)n1 | . | . | . | -8%
SMILES | Sm TGR inh | CHX counter | Shiga toxin inh | FMDV antiviral
O=C(COC(=O)CCN1C(=O)c2cccc([N+](=O)[O-])c2C1=O)NCc1ccccc1 | 79µM* | -5 | -6 | 6%
Cn1c(=O)n(Cc2ccccc2Cl)c(=O)c2c1nc1n2CCN1c1ccccc1 | -7% | . | . | -1%
CCNc1ccccc(-c2ccc3ccccc3n2)c1=O | -36% | 41* | 134* | 31%
Cc1ccc(Nc2ncccc2C(=O)O)cc1C | 10% | 21* | 92* | 39%
COc1ccc2[nH]c(=O)c(CN(C(=O)c3ccco3)C(C)C)cc2c1 | 2% | 1 | 0 | -2%
CN=C1S/C(=C\c2ccc(O)c(OC)c2)C(=O)N1C | . | . | . | 22%
CCOCCc1nnc(NC(=O)C(=O)c2cc(C)n(-c3cccc(Cl)c3)c2C)s1 | 4% | . | . | -20%
